# In paper PMC7862700, “An all-to-all approach to the identification of sequence-specific readers for epigenetic DNA modifications on cytosine”:
# What was measured:
# Assay in all cases: DAPPL (digital affinity profiling via proximity ligation, sequencing); 10 mM Tris-HCl pH 7.5, 50 mM NaCl, 1 mM DTT, 4% glycerol, room temperature, 30 min; GST-TFs on glutathione beads, 16-mer random dsDNA library, 0.1% formaldehyde crosslink after washing; high values mean tight binding
# FEV = target: T1, FEV (Homo sapiens, UniProt Q99581 1-238); conditions: protein: recombinant; tags: N-terminal GST; dsDNA, one strand shown
# T1 sequence: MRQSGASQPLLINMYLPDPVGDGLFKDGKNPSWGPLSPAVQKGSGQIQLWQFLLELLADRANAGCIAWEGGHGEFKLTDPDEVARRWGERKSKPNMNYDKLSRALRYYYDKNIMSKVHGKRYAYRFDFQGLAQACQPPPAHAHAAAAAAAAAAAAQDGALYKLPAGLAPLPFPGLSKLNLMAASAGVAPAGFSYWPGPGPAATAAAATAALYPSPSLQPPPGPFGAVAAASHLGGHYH
# How it was run: (§1)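 Binding signal is each hexamer's read frequency for a factor divided by its frequency in the tag-only sample. The factors were GST-fused human transcription factors from yeast, captured on glutathione beads, DNA-barcoded and pooled with that sample. Pools were incubated with 200 nmole of a random double-stranded 16-mer DNA library in Tris/NaCl/DTT/glycerol buffer at room temperature for 30 min, then washed, crosslinked with 0.1% formaldehyde, proximity-ligated with BsaI/T4 ligase (1 h, 37 °C), PCR-amplified and sequenced on an Illumina NextSeq500.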
# ETV5 = ETV5 (Homo sapiens, UniProt P41161 1-510); conditions: protein: recombinant; tags: N-terminal GST; dsDNA, one strand shown
# How it was run: as §1
# HSF1 = HSF1 (Homo sapiens, UniProt Q00613 1-529); conditions: protein: recombinant; tags: N-terminal GST; chain copies: 3; dsDNA, one strand shown
# How it was run: as §1
# SPIC = target: T2, SPIC (Homo sapiens, UniProt Q8N5J4 1-248); conditions: protein: recombinant; tags: N-terminal GST; dsDNA, one strand shown
# T2 sequence: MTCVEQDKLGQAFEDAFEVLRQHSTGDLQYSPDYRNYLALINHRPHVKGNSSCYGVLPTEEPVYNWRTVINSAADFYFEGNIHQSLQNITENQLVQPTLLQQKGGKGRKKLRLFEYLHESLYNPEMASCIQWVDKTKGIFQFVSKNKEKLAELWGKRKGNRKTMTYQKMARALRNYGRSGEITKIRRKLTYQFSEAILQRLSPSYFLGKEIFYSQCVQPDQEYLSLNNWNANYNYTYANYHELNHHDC
# How it was run: as §1
# ELF4 = ELF4 (Homo sapiens, UniProt Q99607 1-663); conditions: protein: recombinant; tags: N-terminal GST; dsDNA, one strand shown
# How it was run: as §1
# ELK4 = target: T3, ELK4 (Homo sapiens, UniProt P28324-2 1-405); conditions: protein: recombinant; tags: N-terminal GST; dsDNA, one strand shown
# T3 sequence: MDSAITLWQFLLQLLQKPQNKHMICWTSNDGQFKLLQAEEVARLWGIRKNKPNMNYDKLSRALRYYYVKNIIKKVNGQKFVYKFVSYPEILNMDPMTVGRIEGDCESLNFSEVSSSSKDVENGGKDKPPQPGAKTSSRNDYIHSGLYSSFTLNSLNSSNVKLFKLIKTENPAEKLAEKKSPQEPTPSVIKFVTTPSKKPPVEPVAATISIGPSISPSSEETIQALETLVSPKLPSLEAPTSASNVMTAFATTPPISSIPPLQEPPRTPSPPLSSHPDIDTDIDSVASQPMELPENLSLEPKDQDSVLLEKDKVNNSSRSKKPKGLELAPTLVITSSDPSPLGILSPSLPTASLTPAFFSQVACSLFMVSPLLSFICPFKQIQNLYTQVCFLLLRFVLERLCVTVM
# How it was run: as §1
# ETV2 = target: T4, ETV2 (Homo sapiens, UniProt O00321 1-342); conditions: protein: recombinant; tags: N-terminal GST; dsDNA, one strand shown
# T4 sequence: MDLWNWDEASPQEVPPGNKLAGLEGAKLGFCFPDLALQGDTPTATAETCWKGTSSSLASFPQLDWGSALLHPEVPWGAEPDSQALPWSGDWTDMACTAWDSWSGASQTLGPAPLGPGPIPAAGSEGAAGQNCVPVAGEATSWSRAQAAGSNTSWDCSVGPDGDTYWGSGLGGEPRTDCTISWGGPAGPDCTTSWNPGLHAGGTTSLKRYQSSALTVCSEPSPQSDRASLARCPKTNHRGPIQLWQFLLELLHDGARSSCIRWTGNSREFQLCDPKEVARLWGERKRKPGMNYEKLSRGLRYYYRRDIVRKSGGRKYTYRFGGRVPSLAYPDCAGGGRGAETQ
# How it was run: as §1
# ELF3 = target: T5, ELF3 (Homo sapiens, UniProt P78545 1-371); conditions: protein: recombinant; tags: N-terminal GST; dsDNA, one strand shown
# T5 sequence: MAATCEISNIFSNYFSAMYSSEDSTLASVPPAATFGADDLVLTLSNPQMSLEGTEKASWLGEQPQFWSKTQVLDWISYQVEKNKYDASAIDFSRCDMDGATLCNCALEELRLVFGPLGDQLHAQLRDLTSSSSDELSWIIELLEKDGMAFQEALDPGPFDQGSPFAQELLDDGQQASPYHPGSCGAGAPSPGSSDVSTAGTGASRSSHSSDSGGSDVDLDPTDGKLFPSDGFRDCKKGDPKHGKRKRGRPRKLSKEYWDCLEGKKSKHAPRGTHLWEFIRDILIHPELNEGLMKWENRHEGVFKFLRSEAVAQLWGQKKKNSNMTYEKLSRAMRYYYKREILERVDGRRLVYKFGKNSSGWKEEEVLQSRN
# How it was run: as §1
# CRX = CRX (Homo sapiens, UniProt O43186 1-299); conditions: protein: recombinant; tags: N-terminal GST; dsDNA, one strand shown
# How it was run: as §1
# ETV1 = ETV1 (Homo sapiens, UniProt P50549 1-477); conditions: protein: recombinant; tags: N-terminal GST; dsDNA, one strand shown
# How it was run: as §1
# ERF = target: T6, ERF (Homo sapiens, UniProt P50548 1-548); conditions: protein: recombinant; tags: N-terminal GST; dsDNA, one strand shown
# T6 sequence: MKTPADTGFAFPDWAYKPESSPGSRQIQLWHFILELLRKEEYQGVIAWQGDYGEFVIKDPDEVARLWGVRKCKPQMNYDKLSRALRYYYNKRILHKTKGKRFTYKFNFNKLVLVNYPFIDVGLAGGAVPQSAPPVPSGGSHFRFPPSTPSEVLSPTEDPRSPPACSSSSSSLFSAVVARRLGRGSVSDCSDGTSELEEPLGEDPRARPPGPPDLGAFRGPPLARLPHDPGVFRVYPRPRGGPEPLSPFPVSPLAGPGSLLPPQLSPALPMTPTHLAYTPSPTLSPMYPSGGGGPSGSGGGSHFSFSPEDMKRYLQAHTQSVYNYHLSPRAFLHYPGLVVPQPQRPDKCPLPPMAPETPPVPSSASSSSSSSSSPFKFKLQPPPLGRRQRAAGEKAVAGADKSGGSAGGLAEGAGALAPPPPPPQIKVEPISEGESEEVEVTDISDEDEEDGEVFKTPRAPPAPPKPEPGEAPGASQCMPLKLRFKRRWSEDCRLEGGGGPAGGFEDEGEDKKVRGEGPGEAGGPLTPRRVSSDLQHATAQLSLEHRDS
# How it was run: as §1
# ETV3L = target: T7, ETV3L (Homo sapiens, UniProt Q6ZN32 1-361); conditions: protein: recombinant; tags: N-terminal GST; dsDNA, one strand shown
# T7 sequence: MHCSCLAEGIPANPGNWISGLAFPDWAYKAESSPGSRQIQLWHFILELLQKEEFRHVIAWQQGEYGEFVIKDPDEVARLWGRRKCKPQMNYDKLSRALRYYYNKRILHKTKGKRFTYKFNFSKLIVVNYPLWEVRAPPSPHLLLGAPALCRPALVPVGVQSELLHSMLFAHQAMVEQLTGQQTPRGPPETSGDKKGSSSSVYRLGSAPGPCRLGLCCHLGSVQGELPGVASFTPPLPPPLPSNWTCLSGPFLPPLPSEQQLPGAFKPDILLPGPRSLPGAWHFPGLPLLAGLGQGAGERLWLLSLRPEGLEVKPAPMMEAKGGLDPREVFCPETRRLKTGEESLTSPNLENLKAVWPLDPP
# How it was run: as §1
# ETS2 = target: T8, ETS2 (Homo sapiens, UniProt P15036 1-469); conditions: protein: recombinant; tags: N-terminal GST; dsDNA, one strand shown
# T8 sequence: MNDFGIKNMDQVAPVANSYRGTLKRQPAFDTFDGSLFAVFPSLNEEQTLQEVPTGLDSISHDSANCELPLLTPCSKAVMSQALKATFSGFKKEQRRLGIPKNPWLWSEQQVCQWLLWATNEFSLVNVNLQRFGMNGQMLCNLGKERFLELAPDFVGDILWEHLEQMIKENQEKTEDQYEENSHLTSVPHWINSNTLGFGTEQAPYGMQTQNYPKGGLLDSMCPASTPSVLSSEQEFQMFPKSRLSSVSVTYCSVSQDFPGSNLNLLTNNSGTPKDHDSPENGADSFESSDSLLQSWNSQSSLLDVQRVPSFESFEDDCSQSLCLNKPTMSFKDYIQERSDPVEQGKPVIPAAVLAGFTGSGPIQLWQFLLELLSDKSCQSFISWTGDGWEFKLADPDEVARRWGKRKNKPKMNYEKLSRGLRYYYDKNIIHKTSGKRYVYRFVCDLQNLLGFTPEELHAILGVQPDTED
# How it was run: as §1
# SPDEF = target: T9, SPDEF (Homo sapiens, UniProt O95238 1-335); conditions: protein: recombinant; tags: N-terminal GST; dsDNA, one strand shown
# T9 sequence: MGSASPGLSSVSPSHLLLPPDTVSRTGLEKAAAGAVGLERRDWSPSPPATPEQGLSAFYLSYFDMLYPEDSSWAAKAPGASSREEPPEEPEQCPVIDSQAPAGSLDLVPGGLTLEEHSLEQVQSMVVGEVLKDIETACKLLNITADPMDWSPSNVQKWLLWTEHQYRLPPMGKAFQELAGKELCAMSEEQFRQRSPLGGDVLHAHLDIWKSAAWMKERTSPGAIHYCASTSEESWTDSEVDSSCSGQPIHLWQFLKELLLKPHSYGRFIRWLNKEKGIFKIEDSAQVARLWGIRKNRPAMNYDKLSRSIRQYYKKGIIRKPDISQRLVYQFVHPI
# How it was run: as §1
# ETV7 = target: T10, ETV7 (Homo sapiens, UniProt Q9Y603 1-341); conditions: protein: recombinant; tags: N-terminal GST; dsDNA, one strand shown
# T10 sequence: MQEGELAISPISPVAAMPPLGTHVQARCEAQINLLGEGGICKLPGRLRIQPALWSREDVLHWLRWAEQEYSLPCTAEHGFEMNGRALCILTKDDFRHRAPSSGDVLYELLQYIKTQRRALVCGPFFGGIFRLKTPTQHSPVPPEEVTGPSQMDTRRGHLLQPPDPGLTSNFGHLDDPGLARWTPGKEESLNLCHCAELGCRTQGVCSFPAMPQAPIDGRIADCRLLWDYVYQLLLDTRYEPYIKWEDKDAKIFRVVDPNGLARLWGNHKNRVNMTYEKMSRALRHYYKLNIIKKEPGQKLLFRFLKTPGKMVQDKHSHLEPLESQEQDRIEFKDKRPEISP
# How it was run: as §1
# ELF5 = target: T11, ELF5 (Homo sapiens, UniProt Q9UKW6-2 1-255); conditions: protein: recombinant; tags: N-terminal GST; dsDNA, one strand shown
# T11 sequence: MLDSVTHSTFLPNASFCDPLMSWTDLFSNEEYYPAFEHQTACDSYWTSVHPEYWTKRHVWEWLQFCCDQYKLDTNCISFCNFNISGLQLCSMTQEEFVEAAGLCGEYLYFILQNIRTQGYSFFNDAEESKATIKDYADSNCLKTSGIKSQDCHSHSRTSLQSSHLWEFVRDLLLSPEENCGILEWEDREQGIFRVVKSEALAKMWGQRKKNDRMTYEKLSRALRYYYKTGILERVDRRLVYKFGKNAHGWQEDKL
# How it was run: as §1
# ETV3 = target: T12, ETV3 (Homo sapiens, UniProt P41162-2 1-143); conditions: protein: recombinant; tags: N-terminal GST; dsDNA, one strand shown
# T12 sequence: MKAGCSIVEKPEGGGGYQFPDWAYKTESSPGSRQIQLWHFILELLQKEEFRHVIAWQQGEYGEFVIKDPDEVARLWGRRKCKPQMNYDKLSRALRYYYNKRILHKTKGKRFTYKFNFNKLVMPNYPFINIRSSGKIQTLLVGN
# How it was run: as §1
# ETV6 = ETV6 (Homo sapiens, UniProt P41212 1-452); conditions: protein: recombinant; tags: N-terminal GST; dsDNA, one strand shown
# How it was run: as §1
# Sequence of ELF4 (Q99607 whole entry): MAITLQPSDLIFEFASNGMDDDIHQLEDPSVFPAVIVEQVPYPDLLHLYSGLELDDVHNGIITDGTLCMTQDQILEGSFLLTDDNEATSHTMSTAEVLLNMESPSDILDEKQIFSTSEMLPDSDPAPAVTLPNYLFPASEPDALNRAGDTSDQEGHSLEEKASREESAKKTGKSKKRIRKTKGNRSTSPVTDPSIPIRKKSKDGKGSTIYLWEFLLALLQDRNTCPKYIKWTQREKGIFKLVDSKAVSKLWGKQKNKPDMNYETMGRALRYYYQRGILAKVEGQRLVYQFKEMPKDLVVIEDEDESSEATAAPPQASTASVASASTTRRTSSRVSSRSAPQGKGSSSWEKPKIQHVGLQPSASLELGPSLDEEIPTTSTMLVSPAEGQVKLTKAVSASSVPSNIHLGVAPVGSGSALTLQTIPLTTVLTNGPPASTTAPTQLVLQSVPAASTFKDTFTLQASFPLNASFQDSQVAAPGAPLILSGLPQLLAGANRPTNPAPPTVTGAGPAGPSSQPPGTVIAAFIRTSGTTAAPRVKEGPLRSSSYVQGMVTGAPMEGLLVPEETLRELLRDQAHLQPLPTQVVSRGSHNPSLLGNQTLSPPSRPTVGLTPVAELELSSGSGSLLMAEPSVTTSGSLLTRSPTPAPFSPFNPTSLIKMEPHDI
# Sequence of HSF1 (Q00613 whole entry): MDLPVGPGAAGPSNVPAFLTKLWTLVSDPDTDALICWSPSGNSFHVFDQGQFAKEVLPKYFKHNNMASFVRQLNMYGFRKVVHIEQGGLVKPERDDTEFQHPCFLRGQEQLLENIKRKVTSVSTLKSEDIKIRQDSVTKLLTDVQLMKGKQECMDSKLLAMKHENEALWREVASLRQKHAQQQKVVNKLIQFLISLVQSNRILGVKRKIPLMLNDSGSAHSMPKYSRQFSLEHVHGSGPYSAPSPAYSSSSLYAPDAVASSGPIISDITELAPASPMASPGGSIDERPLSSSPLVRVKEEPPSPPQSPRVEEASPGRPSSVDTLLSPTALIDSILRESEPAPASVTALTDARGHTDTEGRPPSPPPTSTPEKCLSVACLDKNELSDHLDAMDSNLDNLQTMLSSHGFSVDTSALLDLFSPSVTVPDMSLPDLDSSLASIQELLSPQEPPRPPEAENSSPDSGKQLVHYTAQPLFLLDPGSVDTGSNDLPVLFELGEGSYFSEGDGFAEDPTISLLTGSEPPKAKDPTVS
# Sequence of ETV6 (P41212 whole entry): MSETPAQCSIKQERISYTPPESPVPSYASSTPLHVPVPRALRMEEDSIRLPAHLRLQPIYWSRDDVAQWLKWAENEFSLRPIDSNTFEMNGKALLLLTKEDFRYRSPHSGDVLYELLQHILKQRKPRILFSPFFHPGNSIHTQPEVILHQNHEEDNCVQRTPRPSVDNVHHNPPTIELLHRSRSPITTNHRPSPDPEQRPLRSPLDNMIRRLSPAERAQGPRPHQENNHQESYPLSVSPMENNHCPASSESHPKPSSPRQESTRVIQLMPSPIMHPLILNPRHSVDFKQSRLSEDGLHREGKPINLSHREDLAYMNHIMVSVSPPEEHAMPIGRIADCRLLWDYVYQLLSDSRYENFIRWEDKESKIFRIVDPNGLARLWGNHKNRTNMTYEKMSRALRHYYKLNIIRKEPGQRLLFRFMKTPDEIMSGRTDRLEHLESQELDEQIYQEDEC
# Sequence of ETV1 (P50549 whole entry): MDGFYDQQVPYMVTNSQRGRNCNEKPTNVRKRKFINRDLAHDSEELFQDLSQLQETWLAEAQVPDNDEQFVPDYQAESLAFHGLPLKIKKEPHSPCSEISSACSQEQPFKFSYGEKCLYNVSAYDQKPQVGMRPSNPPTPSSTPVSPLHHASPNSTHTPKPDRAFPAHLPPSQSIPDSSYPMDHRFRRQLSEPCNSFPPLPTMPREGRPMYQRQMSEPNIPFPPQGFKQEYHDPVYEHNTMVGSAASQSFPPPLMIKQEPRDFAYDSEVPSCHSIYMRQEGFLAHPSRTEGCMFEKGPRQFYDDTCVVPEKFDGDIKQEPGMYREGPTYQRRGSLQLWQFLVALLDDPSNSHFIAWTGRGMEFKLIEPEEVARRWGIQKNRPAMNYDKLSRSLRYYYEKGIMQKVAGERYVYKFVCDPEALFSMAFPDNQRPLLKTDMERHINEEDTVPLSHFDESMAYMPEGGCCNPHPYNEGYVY
# Sequence of ETV5 (P41161 whole entry): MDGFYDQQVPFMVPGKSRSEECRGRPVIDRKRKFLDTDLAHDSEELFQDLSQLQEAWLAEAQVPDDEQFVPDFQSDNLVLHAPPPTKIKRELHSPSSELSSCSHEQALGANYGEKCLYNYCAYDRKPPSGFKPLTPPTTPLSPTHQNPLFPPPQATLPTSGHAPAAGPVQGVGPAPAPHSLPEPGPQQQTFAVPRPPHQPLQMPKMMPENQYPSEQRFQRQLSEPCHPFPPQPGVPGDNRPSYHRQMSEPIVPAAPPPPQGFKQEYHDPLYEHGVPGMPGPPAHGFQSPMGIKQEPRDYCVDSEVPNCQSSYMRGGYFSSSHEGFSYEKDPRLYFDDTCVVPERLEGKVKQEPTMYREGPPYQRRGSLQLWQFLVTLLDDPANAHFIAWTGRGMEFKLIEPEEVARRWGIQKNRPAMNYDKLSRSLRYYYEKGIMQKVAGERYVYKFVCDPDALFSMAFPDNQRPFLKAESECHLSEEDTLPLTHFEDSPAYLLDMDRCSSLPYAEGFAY
# Sequence of CRX (O43186 whole entry): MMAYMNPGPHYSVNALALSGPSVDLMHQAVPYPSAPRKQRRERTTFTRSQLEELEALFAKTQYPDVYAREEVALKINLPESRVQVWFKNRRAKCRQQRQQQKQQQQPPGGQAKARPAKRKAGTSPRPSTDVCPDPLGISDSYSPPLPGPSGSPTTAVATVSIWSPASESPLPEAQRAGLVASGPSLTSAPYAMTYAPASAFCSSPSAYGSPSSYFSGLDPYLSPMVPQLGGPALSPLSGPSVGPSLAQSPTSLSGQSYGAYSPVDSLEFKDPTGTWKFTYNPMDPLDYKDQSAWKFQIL
sequence,measurement,setting,value
TACCTA,binding signal,FEV,"1.2 fold enrichment (6-mer frequency, TF over GST control)"
same,binding signal,ETV5,"1.31 fold enrichment (6-mer frequency, TF over GST control)"
same,binding signal,HSF1,"1.28 fold enrichment (6-mer frequency, TF over GST control)"
same,binding signal,SPIC,"1.19 fold enrichment (6-mer frequency, TF over GST control)"
same,binding signal,ELF4,"1.3 fold enrichment (6-mer frequency, TF over GST control)"
same,binding signal,ELK4,"1.35 fold enrichment (6-mer frequency, TF over GST control)"
same,binding signal,ETV2,"1.21 fold enrichment (6-mer frequency, TF over GST control)"
same,binding signal,ELF3,"1.3 fold enrichment (6-mer frequency, TF over GST control)"
same,binding signal,CRX,"1.55 fold enrichment (6-mer frequency, TF over GST control)"
same,binding signal,ETV1,"1.34 fold enrichment (6-mer frequency, TF over GST control)"
same,binding signal,ERF,"1.25 fold enrichment (6-mer frequency, TF over GST control)"
same,binding signal,ETV3L,"1.28 fold enrichment (6-mer frequency, TF over GST control)"
same,binding signal,ETS2,"1.31 fold enrichment (6-mer frequency, TF over GST control)"
same,binding signal,SPDEF,"1.19 fold enrichment (6-mer frequency, TF over GST control)"
same,binding signal,ETV7,"1.27 fold enrichment (6-mer frequency, TF over GST control)"
same,binding signal,ELF5,"1.23 fold enrichment (6-mer frequency, TF over GST control)"
same,binding signal,ETV3,"1.2 fold enrichment (6-mer frequency, TF over GST control)"
same,binding signal,ETV6,"1.29 fold enrichment (6-mer frequency, TF over GST control)"
